# From PubChem BioAssay (NCATS)
# Unmarked numbers belong to inactive results. Inconclusive results are not listed. The source made the active and inactive calls. Unless noted, calls follow the shape of the dose curve; as a rule, active = well fitted curve in either direction with a large enough effect (not every such curve was filed as active); inconclusive = small, poorly fitted or top-dose-only effect, or another doubt; inactive = flat fitted curve, though single readings scatter.
# Key:
# [1] = AP1 Signaling Pathway (AID 357); details: ME-180 AP-1-bla reporter, EGF-induced, beta-lactamase ratio, 5 h; at 7.69 µM (top of the series) unless noted;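 also: ME-180 reporter cells stimulated with EGF at its EC50 level; % is scaled to controls: 0 for no effect and ±100 for the full control effect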
# In short: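 A ratiometric CCF4 readout (405 nm excitation; 460 and 530 nm emission) quantified AP-1-driven beta-lactamase in ME-180 cells after 5 h with compound and EC50 EGF; AC50 values were derived for activators and inhibitors.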
# [2] = NFAT Signaling Pathway (AID 444); details: Jurkat NFAT-bla M1, carbachol, beta-lactamase ratio, 5 h; at 7.69 µM (top of the series) unless noted;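 also: carbachol stimulus at about its EC50 of 1 µM final; % is scaled to controls: 0 for no effect and ±100 for the full control effect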
# In short: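 Jurkat cells carrying an NFAT-driven β-lactamase reporter and co-transfected muscarinic M1 receptor were treated with compound plus carbachol (1 uM final, an EC50 level) for 5 h at 37 °C. CCF4 loading followed for 1 h at RT; 460/530 nm ratio gave %activity.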
# [3] = Stat Signaling Pathway (AID 446);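 also: ME-180 cervical cancer cells given 40 pM IL-6 alongside compound; SIE-controlled beta-lactamase reporter measured as 460/530 nm FRET emission ratio; % is scaled to controls: 0 for no effect and ±100 for the full control effect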
# In short: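 ME-180 SIE-bla cells; overnight plating; cpd + IL-6 40 pM, 5 h, 37 C; LiveBLAzer 2.5 h RT; 460/530 nm emission ratio. Normalized to 300 pM IL-6 and 125 nM JAK inhibitor controls.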
# [4] = molecular target: Glucocorticoid receptor (Homo sapiens) (UniProt P04150); experiment: GR-GFP Redistribution (AID 450;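 active = compounds whose dose series gives a full or clear partial fitted curve of increased nuclear translocation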; also: potency is read from the fitted curve at half-maximal effect); details: U2OS GR-GFP nuclear translocation, laser cytometry, 2 h
# Glucocorticoid receptor (Homo sapiens), sequence (P04150 whole entry, looked up, the tested form may be a part): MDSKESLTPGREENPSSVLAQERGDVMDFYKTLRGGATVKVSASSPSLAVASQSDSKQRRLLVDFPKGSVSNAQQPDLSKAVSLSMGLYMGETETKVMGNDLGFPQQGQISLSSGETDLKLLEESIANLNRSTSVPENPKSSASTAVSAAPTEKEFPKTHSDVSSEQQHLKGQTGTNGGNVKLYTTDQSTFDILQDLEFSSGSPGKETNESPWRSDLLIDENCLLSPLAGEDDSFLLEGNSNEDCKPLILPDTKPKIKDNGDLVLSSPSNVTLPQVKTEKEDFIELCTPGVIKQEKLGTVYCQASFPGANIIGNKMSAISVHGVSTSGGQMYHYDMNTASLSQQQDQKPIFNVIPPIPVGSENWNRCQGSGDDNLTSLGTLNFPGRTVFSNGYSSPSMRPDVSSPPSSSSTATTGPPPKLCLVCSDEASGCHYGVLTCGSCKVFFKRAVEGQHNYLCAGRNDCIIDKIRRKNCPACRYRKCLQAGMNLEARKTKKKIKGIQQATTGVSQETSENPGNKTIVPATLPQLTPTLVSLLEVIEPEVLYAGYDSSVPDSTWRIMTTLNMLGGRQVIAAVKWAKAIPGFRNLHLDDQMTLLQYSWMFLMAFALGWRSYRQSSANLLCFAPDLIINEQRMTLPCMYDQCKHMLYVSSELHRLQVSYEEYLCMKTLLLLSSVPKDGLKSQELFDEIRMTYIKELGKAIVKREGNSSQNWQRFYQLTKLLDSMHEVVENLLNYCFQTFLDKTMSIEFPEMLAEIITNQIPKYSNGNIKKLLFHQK
# [5] = molecular target: Glucocorticoid receptor (Homo sapiens) (UniProt P04150); experiment: GR-EFC Redistribution (AID 451; calls by dose curve; also: potency is read from the fitted curve at half-maximal effect); details: CHO-K1 GR-EFC translocation, beta-gal luminescence, 2 h
# In short: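 CHO-K1 cells stably expressing nuclear-localized β-gal enzyme acceptor and GR fused C-terminally to the enzyme donor fragment; ligand-driven nuclear translocation restores β-gal by complementation. Compounds titrated up to 46 uM final, 2 h at 37 °C; luminescence read.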
# [6] = molecular target: Mitogen-activated protein kinase 10 (Mus musculus) (UniProt Q61831); experiment: JNK3 AlphaScreen Assay (AID 530);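 also: kinase came from lysate of stimulated human HepG2 cells; signal reports phosphorylation of biotinylated GST-cJun 1-79 at Ser73 with 10 µM ATP; % is scaled to controls: 0 for no effect and ±100 for the full control effect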
# In short: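 Inhibitors reduce antibody binding to phosphorylated biotin-cJun, lowering AlphaScreen luminescence. Lysates from HepG2 cells pre-activated by IL-1beta plus TNF-alpha supplied JNK3; compounds were titrated.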
# [7] = molecular target: 3',5'-cyclic-AMP phosphodiesterase 4B (Homo sapiens) (UniProt Q07343); experiment: qHTS Assay for Inhibitors of PDE-IV (AID 607; active = well fitted activation curve with a large enough effect in the main read-out, with a control signal flat, not every such curve was filed as active; also: % of control where 0% means no effect)
# 3',5'-cyclic-AMP phosphodiesterase 4B (Homo sapiens), sequence (Q07343 whole entry, looked up): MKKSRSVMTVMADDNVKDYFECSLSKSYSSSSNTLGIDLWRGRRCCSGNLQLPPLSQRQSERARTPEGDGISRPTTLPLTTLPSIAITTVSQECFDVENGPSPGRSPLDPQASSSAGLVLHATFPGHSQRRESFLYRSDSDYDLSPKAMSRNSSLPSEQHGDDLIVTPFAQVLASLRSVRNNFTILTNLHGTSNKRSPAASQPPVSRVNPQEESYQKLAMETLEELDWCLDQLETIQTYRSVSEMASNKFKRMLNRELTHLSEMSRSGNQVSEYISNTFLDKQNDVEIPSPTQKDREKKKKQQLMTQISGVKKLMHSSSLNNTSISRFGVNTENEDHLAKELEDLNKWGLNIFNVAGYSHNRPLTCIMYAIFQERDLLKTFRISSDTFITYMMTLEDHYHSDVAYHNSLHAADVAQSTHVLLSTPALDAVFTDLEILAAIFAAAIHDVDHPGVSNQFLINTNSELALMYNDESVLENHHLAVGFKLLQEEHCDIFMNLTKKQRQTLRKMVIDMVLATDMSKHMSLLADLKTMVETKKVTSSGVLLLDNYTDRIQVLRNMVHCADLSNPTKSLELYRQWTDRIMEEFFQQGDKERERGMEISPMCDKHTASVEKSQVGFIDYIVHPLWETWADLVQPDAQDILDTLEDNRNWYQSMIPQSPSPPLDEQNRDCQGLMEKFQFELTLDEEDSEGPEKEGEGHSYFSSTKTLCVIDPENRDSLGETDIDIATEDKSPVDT
# In short: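 ACTOne HEK293 cells carry a modified cAMP-gated CNG channel and express endogenous PDE4; plated 1000 cells/well, compounds up to 22.9 uM final. Membrane-potential dye fluorescence (ex 535/em 590) was read; parental cells received 10 uM forskolin + 100 uM RO 20-1724.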
# [8] = molecular target: Ubiquitin carboxyl-terminal hydrolase 1 (Homo sapiens) (UniProt O94782); experiment: Inhibitors of USP1/UAF1: Pilot qHTS (AID 504865; active = well fitted inhibition curve with a large enough effect;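 also: rhodamine fluorescence freed from ubiquitin-rhodamine substrate followed over time; top concentration of the series differs between compounds; % is scaled to controls: 0 for no effect and ±100 for the full control effect; nearly all actives have a fitted effect of over 35% in size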)
# Ubiquitin carboxyl-terminal hydrolase 1 (Homo sapiens), sequence (O94782 whole entry, looked up): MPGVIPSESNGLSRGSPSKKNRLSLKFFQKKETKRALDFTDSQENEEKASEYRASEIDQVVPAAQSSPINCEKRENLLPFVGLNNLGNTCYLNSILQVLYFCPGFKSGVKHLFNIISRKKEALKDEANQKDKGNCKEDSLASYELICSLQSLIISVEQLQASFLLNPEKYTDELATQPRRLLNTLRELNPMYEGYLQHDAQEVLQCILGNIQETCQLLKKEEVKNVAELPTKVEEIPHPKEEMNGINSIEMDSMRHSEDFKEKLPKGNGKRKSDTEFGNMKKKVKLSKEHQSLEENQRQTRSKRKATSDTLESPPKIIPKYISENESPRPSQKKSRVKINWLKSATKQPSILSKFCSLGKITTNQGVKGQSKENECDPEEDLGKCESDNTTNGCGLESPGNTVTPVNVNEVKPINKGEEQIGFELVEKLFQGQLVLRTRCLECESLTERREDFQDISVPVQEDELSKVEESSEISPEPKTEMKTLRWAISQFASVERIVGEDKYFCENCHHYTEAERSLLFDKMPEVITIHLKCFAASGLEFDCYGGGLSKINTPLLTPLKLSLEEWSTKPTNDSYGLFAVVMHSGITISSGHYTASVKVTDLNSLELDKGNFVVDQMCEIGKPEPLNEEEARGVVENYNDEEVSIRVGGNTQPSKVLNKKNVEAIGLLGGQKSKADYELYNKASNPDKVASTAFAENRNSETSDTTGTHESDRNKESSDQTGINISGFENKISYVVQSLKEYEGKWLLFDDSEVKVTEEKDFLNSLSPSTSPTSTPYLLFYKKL
# In short: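 1nM USP1/UAF1 + cpd, 15 min RT; start w/ Ub-Rho 150nM final; kinetic FL 480/540 nm, 6 reads q60 s. Buffer 50mM HEPES pH 7.8, 0.5mM EDTA, 1mM TCEP, 0.01% Tween-20, 0.1 mg/ml BSA.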
# [9] = molecular target: Lysosomal acid glucosylceramidase (Homo sapiens) (UniProt P04062); experiment: Glucocerebrosidase-p2 (AID 348; in the data active = potency below about 10 µM; also: potency is read from the fitted curve at half-maximal effect); details: purified GBA, blue fluorogenic substrate, 40 min
# Lysosomal acid glucosylceramidase (Homo sapiens), sequence (P04062 whole entry, looked up): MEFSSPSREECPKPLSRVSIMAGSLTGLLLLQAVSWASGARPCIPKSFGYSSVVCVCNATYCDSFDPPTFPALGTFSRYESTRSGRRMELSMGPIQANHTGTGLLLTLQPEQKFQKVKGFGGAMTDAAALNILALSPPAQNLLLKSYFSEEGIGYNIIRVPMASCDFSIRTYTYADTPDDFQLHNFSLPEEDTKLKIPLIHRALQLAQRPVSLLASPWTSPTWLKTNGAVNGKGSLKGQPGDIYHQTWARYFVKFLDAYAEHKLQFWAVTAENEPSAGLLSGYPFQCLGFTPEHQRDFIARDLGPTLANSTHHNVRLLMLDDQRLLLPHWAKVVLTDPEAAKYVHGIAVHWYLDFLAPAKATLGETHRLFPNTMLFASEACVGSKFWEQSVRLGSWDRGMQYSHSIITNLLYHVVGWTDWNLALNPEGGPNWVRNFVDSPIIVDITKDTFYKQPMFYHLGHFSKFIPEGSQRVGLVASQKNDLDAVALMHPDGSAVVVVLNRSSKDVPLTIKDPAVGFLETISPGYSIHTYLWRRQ
# In short: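 Compounds titrated from 0.6 nM upwards against 0.2 nM enzyme in pH 5.9 citric acid/KH2PO4, taurocholate, tween-20; blue fluorogenic substrate 80 uM, 40 min room temperature, stopped and read Ex 365/Em 440 for AC50.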
SMILES,"activity change, negative = inhibition [1]","activity change, negative = inhibition [2]",outcome [3],Potency [4],Potency [5],Potency [6],Potency [7],Potency [8],Potency [9]
CN(C)c1ccc(-c2nccc(Nc3ccc(F)cc3)n2)cc1,-4.1%,-29.4%,inactive,> 46 µM,> 46 µM,inactive,inactive,–,–
CCNc1ncc2nc(CCc3ccccc3)c(=O)n(CCC#N)c2n1,-12.2%,-10.7%,inactive,> 9.22 µM,–,inactive,–,inactive,–
COc1ccccc1CNc1ccnc(-c2cccnc2)n1,-7.12%,-4.87%,inactive,> 46 µM,–,inactive,inactive,inactive,–
COc1ccccc1-c1nccc(NCc2cccs2)n1,15.8%,-12.7%,inactive,–,> 46 µM,inactive,–,–,> 2.29 µM
COc1ccc(Oc2ncc3nc(-c4ccc(F)cc4)c(=O)n(C[C@H]4CCCO4)c3n2)cc1,-23.4%,0.101%,inactive,> 9.22 µM,> 46 µM,inactive,inactive,inactive,> 11.4 µM
COc1ccc(CNc2ncncc2-c2ccccc2OC)c(OC)c1,-23.4%,-12.1%,inactive,> 46 µM,> 46 µM,inactive,–,inactive,> 11.4 µM
COc1cccc(Nc2ncc3nc(-c4cccs4)c(=O)n(C[C@H]4CCCO4)c3n2)c1,–,-15.5%,inactive,> 9.22 µM,> 46 µM,inactive,inactive,–,–
Cc1cccc(CNc2ncncc2-c2ccccc2C)c1,-10%,-10.9%,inactive,–,> 46 µM,inactive,–,inactive,–
COc1cccc(-c2nc(NC3CC3)c3ccccc3n2)c1,-6.5%,1.07%,inactive,–,–,inactive,–,–,2.73 µM (active)
CN(C)c1ccc(-c2cncnc2NCCN2CCOCC2)cc1,–,–,inactive,> 46 µM,–,inactive,inactive,inactive,> 11.4 µM
COc1cccc(-c2cncnc2NCCN2CCOCC2)c1,24.4%,–,inactive,> 46 µM,> 46 µM,inactive,inactive,inactive,> 11.4 µM
COCCn1c(=O)c(-c2ccccc2)nc2cnc(Oc3cccc(Cl)c3)nc21,–,-9.21%,inactive,> 9.22 µM,> 46 µM,inactive,inactive,inactive,> 11.4 µM
CC(=O)NCCNc1nc(-c2cccc(C#N)c2)nc2ccccc12,2.77%,12.4%,inactive,> 46 µM,–,inactive,inactive,–,> 11.4 µM
Cn1c(=O)c(-c2ccccc2)nc2cnc(N3CCOCC3)nc21,-2.38%,3.19%,inactive,> 9.22 µM,> 46 µM,–,inactive,–,> 11.4 µM
COc1ccc(-c2nc3cnc(N4CCN(C)CC4)nc3n(CCc3ccccc3)c2=O)cc1,–,–,–,> 9.22 µM,> 46 µM,inactive,inactive,–,–
COc1ccc2[nH]cc(CCNc3ncnc4ccc(-c5ccoc5)cc34)c2c1,–,0.633%,inactive,> 46 µM,> 46 µM,inactive,inactive,inactive,> 11.4 µM
c1ccc(Nc2nc(-c3cccnc3)nc3ccccc23)cc1,6.52%,17%,inactive,> 46 µM,–,inactive,–,–,> 11.4 µM
COc1ncc2nc(CCc3ccccc3)c(=O)n(-c3ccccc3)c2n1,-22.4%,-14.3%,inactive,> 9.22 µM,–,inactive,inactive,inactive,> 11.4 µM
COc1ccccc1-c1nc(N2CCN(C)CC2)c2ccccc2n1,9.75%,4.89%,inactive,> 46 µM,> 46 µM,inactive,inactive,inactive,–
COc1ccc(CNc2cc(-c3cccc(NS(C)(=O)=O)c3)ncn2)c(OC)c1,–,-10.4%,inactive,> 46 µM,> 46 µM,inactive,inactive,–,> 11.4 µM
O=c1c(-c2cccc(F)c2)nc2cncnc2n1Cc1ccc(F)cc1,-9.74%,-4.79%,inactive,–,> 46 µM,inactive,inactive,inactive,–
